# Measurements from PubChem BioAssay (Tox21).
# Records with an inconclusive call do not appear. Entries that show only a call come without a potency. The source made the active and inactive calls. Unless noted, calls come from the whole dose curve; as a rule, active = well fitted curve in the direction sought with a large enough effect in the repeat runs; inconclusive = weak or mixed curves; inactive = no such curve, though single readings can be large; an effect the other way counts as inactive or inconclusive.
# What was measured:
# [1] = target: Aryl hydrocarbon receptor (Homo sapiens) (UniProt P35869); assay: qHTS assay to identify small molecule that activate the aryl hydrocarbon receptor (AhR) signaling pathway (AID 743085); note: nearly all actives have a fitted effect of over 15% in size; note: potency is the fitted concentration of half-maximal effect;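 for activation: HG2L7.5c1 human HepG2 liver cells with stably integrated DRE-driven firefly reporter; series mostly up to about 70 µM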
# Sequence of Aryl hydrocarbon receptor (Homo sapiens) (P35869 whole entry, looked up): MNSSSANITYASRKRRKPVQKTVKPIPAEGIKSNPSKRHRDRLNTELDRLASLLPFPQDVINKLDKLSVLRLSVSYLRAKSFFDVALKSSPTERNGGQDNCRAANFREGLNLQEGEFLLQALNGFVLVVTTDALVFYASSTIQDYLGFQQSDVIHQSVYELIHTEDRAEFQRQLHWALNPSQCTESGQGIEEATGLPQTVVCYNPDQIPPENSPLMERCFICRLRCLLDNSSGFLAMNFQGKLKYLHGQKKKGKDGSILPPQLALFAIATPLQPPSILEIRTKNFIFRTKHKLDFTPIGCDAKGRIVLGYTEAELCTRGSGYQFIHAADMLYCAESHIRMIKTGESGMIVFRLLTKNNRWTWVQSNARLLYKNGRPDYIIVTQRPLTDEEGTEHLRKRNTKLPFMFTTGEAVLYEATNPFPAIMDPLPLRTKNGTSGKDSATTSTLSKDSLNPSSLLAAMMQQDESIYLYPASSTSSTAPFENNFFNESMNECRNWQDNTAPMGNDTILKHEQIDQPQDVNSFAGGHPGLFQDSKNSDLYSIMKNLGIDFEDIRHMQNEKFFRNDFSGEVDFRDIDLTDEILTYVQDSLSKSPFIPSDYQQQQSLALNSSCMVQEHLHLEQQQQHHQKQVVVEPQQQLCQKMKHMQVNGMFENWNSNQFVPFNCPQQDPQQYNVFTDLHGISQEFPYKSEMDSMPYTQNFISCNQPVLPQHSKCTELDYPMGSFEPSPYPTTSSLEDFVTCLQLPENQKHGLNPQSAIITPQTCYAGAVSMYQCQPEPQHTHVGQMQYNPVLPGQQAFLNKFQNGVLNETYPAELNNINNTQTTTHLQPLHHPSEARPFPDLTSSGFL
# Procedure, shortened: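 A multiplexed format paired cell viability (CellTiter-Fluor fluorescence) with AhR-dependent luciferase output (ONE-Glo luminescence) in the same wells of HepG2 DRE-luc cells after 24 h compound exposure at 37C.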
# [2] = qHTS assay to identify small molecule that activate the aryl hydrocarbon receptor (AhR) signaling pathway - cell viability counter screen (AID 743086);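 note: HepG2 liver cells carrying the AhR DRE luciferase reporter; series mostly up to about 70 µM; nearly all actives have a fitted effect of over 45% in size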
# Procedure, shortened: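 HepG2-AhR-luc (HG2L7.5c1) cells, 4000/well, were preincubated 5 h at 37C, exposed to compound in qHTS format for 24 hr at 37C, then given CellTiter-Fluor for 30 min; viability was read as fluorescence in the reporter wells.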
# [3] = target: Peroxisome proliferator-activated receptor gamma (Homo sapiens) (UniProt P37231); assay: qHTS assay to identify small molecule agonists of the peroxisome proliferator-activated receptor gamma (PPARg) signaling pathway (AID 743094; active = well fitted activation curve with a large enough effect in the signal ratio in the repeat runs, not every such curve was filed as active; the % refers to the signal ratio)
# Sequence of Peroxisome proliferator-activated receptor gamma (Homo sapiens) (P37231 whole entry, looked up): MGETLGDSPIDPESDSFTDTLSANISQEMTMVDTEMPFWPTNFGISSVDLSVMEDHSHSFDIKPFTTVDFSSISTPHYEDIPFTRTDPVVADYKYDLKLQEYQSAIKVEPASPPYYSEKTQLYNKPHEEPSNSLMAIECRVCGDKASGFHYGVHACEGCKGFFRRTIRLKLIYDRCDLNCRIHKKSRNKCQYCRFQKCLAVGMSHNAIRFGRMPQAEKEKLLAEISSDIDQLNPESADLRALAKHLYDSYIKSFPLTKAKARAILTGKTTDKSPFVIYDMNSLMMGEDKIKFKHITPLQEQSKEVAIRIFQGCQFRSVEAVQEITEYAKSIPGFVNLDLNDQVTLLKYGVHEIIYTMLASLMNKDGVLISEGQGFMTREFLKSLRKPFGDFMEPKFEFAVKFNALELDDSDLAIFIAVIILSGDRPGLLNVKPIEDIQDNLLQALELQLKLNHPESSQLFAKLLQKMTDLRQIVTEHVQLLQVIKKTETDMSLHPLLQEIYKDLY
# Procedure, shortened: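 Cell-based bla reporter, HEK293H background, PPARg-driven UAS. Pre-incubation 5 h, 37C, 5% CO2. Compound 17 h, 37C. Substrate 1 h RT; fluorescence.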
# [4] = target: Peroxisome proliferator-activated receptor gamma (Homo sapiens) (UniProt P37231); assay: qHTS assay to identify small molecule antagonists of the peroxisome proliferator-activated receptor gamma (PPARg) signaling pathway (AID 743191; calls by dose curve; note: series mostly up to about 63 µM; nearly all actives have a fitted effect of over 30% in size)
# Procedure, shortened: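 GeneBLAzer PPARg UAS-bla HEK293H cells carrying a UAS-driven beta-lactamase reporter were plated at 3000 cells/well, preincubated 5 h at 37C, then given compound for 17 h at 37C; LiveBLAzer B/G FRET substrate was read after 1 h at room temperature.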
# [5] = qHTS assay to identify small molecule antagonists of the peroxisome proliferator-activated receptor gamma (PPARg) signaling pathway - cell viability counter screen (AID 743194); conditions: Potency: co-treated with 50 nM rosiglitazone; note: nearly all actives have a fitted effect of over 55% in size
# Procedure, shortened: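 PPARg-UAS-bla HEK293H cells were plated, rested 5 h at 37 C, then treated with compounds plus rosiglitazone (50 nM final) for 17 h at 37 C; viability was then read by CellTiter-Glo luminescence after 30 min at room temperature.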
# [6] = qHTS assay for small molecule agonists of the antioxidant response element (ARE) signaling pathway (AID 743202; active = well fitted activation curve with a large enough effect in the signal ratio in the repeat runs, not every such curve was filed as active; the % refers to the signal ratio; note: potency is the fitted concentration of half-maximal effect)
# Procedure, shortened: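 Following a 16 h, 37 C exposure of reporter HepG2 cells (ARE-driven beta-lactamase, 2,000 cells/well) to compounds, FRET substrate was applied for 2 h at room temperature and fluorescence intensity recorded.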
# [7] = qHTS assay for small molecule agonists of the antioxidant response element (ARE) signaling pathway - cell viability counter screen (AID 743203; calls by dose curve; note: nearly all actives have a fitted effect of over 55% in size)
# Procedure, shortened: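 Measured in the same wells as the beta-lactamase ARE reporter, this read-out is CellTiter-Glo luminescence from HepG2 ARE-bla cells given compounds for 16 hrs.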
# [8] = qHTS assay for small molecule activators of the heat shock response signaling pathway - cell viability counter screen (AID 743209); note: nearly all actives have a fitted effect of over 50% in size
# Procedure, shortened: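 Same-well multiplex: after 2.5 h room-temperature incubation with LiveBLAzer B/G substrate and fluorescence reading, CellTiter-Glo reagent was added to HSE-bla HeLa cells that had received compound for 5 h at 37 C; luminescence read after 30 min.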
# [9] = qHTS assay to identify small molecule agonists of the peroxisome proliferator-activated receptor delta (PPARd) signaling pathway - cell viability counter screen (AID 743211); note: nearly all actives have a fitted effect of over 55% in size
# Procedure, shortened: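 Tox21 library compounds, delivered in DMSO, were incubated 17 h with PPARd-bla HEK293H cells; cytotoxicity was taken from CellTiter-Glo luminescence read 30 min after reagent addition.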
# [10] = target: Peroxisome proliferator-activated receptor delta (Homo sapiens) (UniProt Q03181); assay: qHTS assay to identify small molecule agonists of the peroxisome proliferator-activated receptor delta (PPARd) signaling pathway (AID 743212; calls by dose curve)
# Sequence of Peroxisome proliferator-activated receptor delta (Homo sapiens) (Q03181 whole entry, looked up): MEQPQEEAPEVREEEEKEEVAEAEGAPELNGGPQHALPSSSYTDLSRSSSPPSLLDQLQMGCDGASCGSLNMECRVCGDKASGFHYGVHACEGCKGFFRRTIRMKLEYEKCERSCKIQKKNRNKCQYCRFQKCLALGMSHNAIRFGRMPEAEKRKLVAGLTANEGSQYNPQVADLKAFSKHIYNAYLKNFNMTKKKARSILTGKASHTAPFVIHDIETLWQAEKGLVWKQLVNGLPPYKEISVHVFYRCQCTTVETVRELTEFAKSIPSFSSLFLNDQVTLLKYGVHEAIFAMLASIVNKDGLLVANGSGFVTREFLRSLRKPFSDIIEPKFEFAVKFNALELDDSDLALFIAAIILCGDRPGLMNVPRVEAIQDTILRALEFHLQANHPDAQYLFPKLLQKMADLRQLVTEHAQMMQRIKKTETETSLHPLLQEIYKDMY
# Procedure, shortened: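 Beta-lactamase reporter read by fluorescence (LiveBLAzer B/G FRET, 2 h, room temperature). Test agents, in DMSO, incubated at 37 C with PPARd-bla HEK293H cells.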
# [11] = qHTS assay to identify small molecule antagonists of the peroxisome proliferator-activated receptor delta (PPARd) signaling pathway - cell viability counter screen (AID 743213); note: nearly all actives have a fitted effect of over 50% in size
# Procedure, shortened: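 PPARd-bla HEK293H cells (3000/well) got compound plus 300 nM L165041 agonist for 17 h at 37 C. Viability in the same wells came from CellTiter-Glo luminescence after 30 min at room temperature.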
# [12] = target: Peroxisome proliferator-activated receptor delta (Homo sapiens) (UniProt Q03181); assay: qHTS assay to identify small molecule antagonists of the peroxisome proliferator-activated receptor delta (PPARd) signaling pathway (AID 743215; active = well fitted inhibition curve with a large enough effect in the signal ratio in the repeat runs, not every such curve was filed as active; the % refers to the signal ratio;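 note: cells stimulated with agonist L165041 at 300 nM final during compound exposure; series mostly up to about 62 µM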)
# Procedure, shortened: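 Fluorescence from cleaved LiveBLAzer B/G FRET substrate (2 h, room temperature) reports PPARd-driven beta-lactamase in HEK293H UAS-bla cells. Cells had been treated 17 h at 37 C with compound plus 300 nM final L165041.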
# [13] = target: Bile acid receptor (Homo sapiens) (UniProt Q96RI1); assay: qHTS assay to identify small molecule antagonists of the farnesoid-X-receptor (FXR) signaling pathway (AID 743217; active = well fitted inhibition curve with a large enough effect in the signal ratio in the repeat runs, not every such curve was filed as active; the % refers to the signal ratio)
# Sequence of Bile acid receptor (Homo sapiens) (Q96RI1 whole entry, looked up): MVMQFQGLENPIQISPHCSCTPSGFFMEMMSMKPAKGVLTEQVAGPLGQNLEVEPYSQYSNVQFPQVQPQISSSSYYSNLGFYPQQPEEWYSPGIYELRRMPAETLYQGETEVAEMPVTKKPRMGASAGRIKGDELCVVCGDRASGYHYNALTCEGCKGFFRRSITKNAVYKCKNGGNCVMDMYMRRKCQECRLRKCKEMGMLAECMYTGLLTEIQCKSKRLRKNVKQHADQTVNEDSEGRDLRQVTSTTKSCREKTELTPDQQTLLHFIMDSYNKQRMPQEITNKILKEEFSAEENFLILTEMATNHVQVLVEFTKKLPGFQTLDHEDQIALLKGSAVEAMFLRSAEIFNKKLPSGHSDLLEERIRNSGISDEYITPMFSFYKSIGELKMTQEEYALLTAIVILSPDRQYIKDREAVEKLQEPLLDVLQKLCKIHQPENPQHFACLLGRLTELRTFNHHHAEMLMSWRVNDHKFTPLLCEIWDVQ
# Procedure, shortened: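 FRET fluorescence after 2 h room-temperature LiveBLAzer loading gives the readout. Prior step: FXR-bla HEK 293T cells, seeded and incubated 5 h, received test compounds plus 50 uM final CDCA for 16 h at 37 °C.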
# [14] = qHTS assay to identify small molecule agonists of the farnesoid-X-receptor (FXR) signaling pathway - cell viability counter screen (AID 743218); note: nearly all actives have a fitted effect of over 45% in size
# Procedure, shortened: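 Readout: CellTiter-Glo luminescence, 30 min RT, multiplexed after the FXR-bla FRET reading. HEK 293T FXR-UAS-bla cells received compound 5 h post-plating and were incubated 16 h at 37 C.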
# [15] = qHTS assay to identify small molecule antagonists of the farnesoid-X-receptor (FXR) signaling pathway - cell viability counter screen (AID 743221; active = well fitted cell-killing curve with a large enough effect in the repeat runs, not every such curve was filed as active; note: nearly all actives have a fitted effect of over 50% in size)
# Procedure, shortened: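 Cytotoxicity is taken from ATP luminescence (CellTiter-Glo, 30 min, room temperature) in FXR-bla HEK 293T cells previously incubated 16 h at 37 C with compound and chenodeoxycholic acid at 50 uM final.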
# [16] = target: Vitamin D3 receptor (Homo sapiens) (UniProt P11473); assay: qHTS assay to identify small molecule antagonists of the vitamin D receptor (VDR) signaling pathway (AID 743223; active = well fitted inhibition curve with a large enough effect in the signal ratio in the repeat runs, not every such curve was filed as active; the % refers to the signal ratio)
# Sequence of Vitamin D3 receptor (Homo sapiens) (P11473 whole entry, looked up): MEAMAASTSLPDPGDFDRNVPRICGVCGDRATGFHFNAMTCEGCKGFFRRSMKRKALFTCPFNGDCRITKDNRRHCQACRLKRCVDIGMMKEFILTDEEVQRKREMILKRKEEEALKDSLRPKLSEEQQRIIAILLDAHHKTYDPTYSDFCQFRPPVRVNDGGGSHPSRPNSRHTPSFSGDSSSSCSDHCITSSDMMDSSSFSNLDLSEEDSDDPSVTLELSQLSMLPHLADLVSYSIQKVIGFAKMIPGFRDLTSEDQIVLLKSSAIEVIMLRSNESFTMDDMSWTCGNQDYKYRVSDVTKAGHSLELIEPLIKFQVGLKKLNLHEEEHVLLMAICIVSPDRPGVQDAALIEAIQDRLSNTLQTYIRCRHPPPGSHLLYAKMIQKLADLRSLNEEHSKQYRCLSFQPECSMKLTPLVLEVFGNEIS
# Procedure, shortened: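 Quantitative HTS in VDR-bla reporter cells stimulated with 1alpha,25-dihydroxyvitamin D3, 3 nM final. Compound exposure 16 h, 37C, 5% CO2. Read-out: beta-lactamase FRET substrate fluorescence, 2 h RT.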
# [17] = qHTS assay to identify small molecule agonists of the vitamin D receptor (VDR) signaling pathway - cell viability counter screen (AID 743224); note: series mostly up to about 63 µM; nearly all actives have a fitted effect of over 50% in size
# Procedure, shortened: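 In parallel with the bla FRET readout, cytotoxicity toward VDR-bla cells after 16 h compound exposure was assessed by CellTiter-Glo, with luminescence recorded after a 30 min room-temperature incubation.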
# [18] = qHTS assay for small molecule activators of the heat shock response signaling pathway (AID 743210; active = well fitted activation curve with a large enough effect in the signal ratio in the repeat runs, with a control signal flat, not every such curve was filed as active; the % refers to the signal ratio; note: series mostly up to about 63 µM)
# Procedure, shortened: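 Heat shock element–beta-lactamase HeLa reporter cells; qHTS with compounds for 5 h at 37 C; detection by FRET substrate fluorescence after 2.5 h at RT.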
# [19] = target: Vitamin D3 receptor (Homo sapiens) (UniProt P11473); assay: qHTS assay to identify small molecule agonists of the vitamin D receptor (VDR) signaling pathway (AID 743222; calls by dose curve)
# Procedure, shortened: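 Following 4 h attachment at 37C, VDR-bla cells (2,000 per well) received DMSO-dissolved compounds or controls. After 16 h incubation, LiveBLAzer B/G FRET substrate was added and fluorescence read 2 h later at room temperature.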
# [20] = target: Bile acid receptor (Homo sapiens) (UniProt Q96RI1); assay: qHTS assay to identify small molecule agonists of the farnesoid-X-receptor (FXR) signaling pathway (AID 743220; active = well fitted activation curve with a large enough effect in the signal ratio in the repeat runs, not every such curve was filed as active; the % refers to the signal ratio)
# Procedure, shortened: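 FXR-UAS-bla HEK 293T cells carrying a UAS-driven beta-lactamase reporter were plated for 5 h at 37C/5% CO2, then exposed to DMSO-dissolved Tox21 10K compounds for 16 h at 37C. A LiveBLAzer B/G FRET substrate was loaded for 2 h at room temperature before fluorescence reading.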
Structure (SMILES),Potency [1],Potency [2],outcome [3],Potency [4],Potency [5],Potency [6],Potency [7],Potency [8],Potency [9],outcome [10],Potency [11],Potency [12],outcome [13],Potency [14],Potency [15],outcome [16],Potency [17],Potency [18],outcome [19],outcome [20]
COc1cc(CCN)cc(OC)c1OC,inactive,inactive,inactive,inactive,inactive,inactive,inactive,inactive,inactive,inactive,inactive,inactive,inactive,inactive,inactive,inactive,inactive,–,–,–
C=CC(=O)OCCN(C)C,inactive,inactive,inactive,–,inactive,inactive,inactive,inactive,inactive,inactive,inactive,inactive,–,inactive,inactive,–,–,–,–,–
CCNP(=S)(OC)O/C(C)=C/C(=O)OC(C)C (stereo unspecified),4.86 µM (active),inactive,inactive,inactive,inactive,–,inactive,inactive,inactive,–,inactive,–,–,inactive,inactive,–,inactive,inactive,inactive,–
CCOC(=O)NC(C)(C)Cc1ccc(Cl)cc1,inactive,inactive,inactive,–,inactive,inactive,inactive,inactive,inactive,inactive,inactive,–,inactive,inactive,inactive,–,inactive,inactive,inactive,inactive
CC(C)(C1CCC(O)CC1)C1CCC(O)CC1 (stereo unspecified),inactive,inactive,inactive,–,inactive,inactive,inactive,inactive,inactive,–,inactive,–,–,inactive,inactive,inactive,inactive,inactive,–,–
Cc1ccc(Cl)c(O)c1,inactive,inactive,inactive,–,inactive,inactive,inactive,inactive,inactive,inactive,–,inactive,inactive,inactive,inactive,–,inactive,–,–,–
C=CCc1cc(OC)c2c(c1)OCO2,inactive,inactive,inactive,inactive,inactive,–,inactive,inactive,inactive,inactive,inactive,inactive,–,inactive,inactive,–,–,inactive,inactive,–
CC#Cc1cc(C)nc(Nc2ccccc2)n1,30.6 µM (active),inactive,inactive,–,inactive,34.3 µM (active),inactive,inactive,inactive,inactive,inactive,inactive,–,–,inactive,inactive,inactive,inactive,inactive,–
CN(CCO)CCO,inactive,inactive,inactive,inactive,inactive,–,inactive,inactive,inactive,inactive,–,inactive,inactive,–,inactive,inactive,inactive,–,inactive,–
CC(C)N(Cc1ccccc1)C(=O)C(C)(C)C,inactive,inactive,inactive,inactive,–,inactive,inactive,inactive,inactive,inactive,inactive,inactive,–,inactive,–,–,inactive,inactive,inactive,inactive
C[N+]1(C)CCCCC1,inactive,inactive,inactive,inactive,–,inactive,inactive,inactive,–,inactive,inactive,inactive,–,inactive,inactive,inactive,inactive,inactive,inactive,–
CC(C)(C)c1cc(O)ccc1O,26.6 µM (active) [middle of 4 runs],inactive,inactive,–,inactive,3.86 µM (active),–,inactive,–,inactive,–,–,inactive,inactive,inactive,–,inactive,inactive,–,inactive
OP(O)c1ccccc1,inactive,inactive,inactive,–,inactive,inactive,inactive,inactive,inactive,inactive,inactive,inactive,inactive,inactive,–,inactive,inactive,inactive,–,inactive
CCOC(=O)N(C)N=O,inactive,inactive,inactive,inactive,inactive,–,inactive,inactive,inactive,inactive,inactive,inactive,–,inactive,inactive,inactive,inactive,inactive,–,–
Oc1ccc(Cc2ccc(O)cc2)cc1,inactive,inactive,inactive,–,inactive,27.5 µM (active),inactive,inactive,inactive,inactive,–,inactive,–,inactive,inactive,–,inactive,–,–,–
CCOC(=O)CCl,inactive,inactive,inactive,–,inactive,–,inactive,inactive,inactive,inactive,inactive,inactive,inactive,inactive,inactive,–,inactive,inactive,–,–
ClCCCCCCCl,inactive,inactive,inactive,inactive,inactive,–,inactive,inactive,inactive,–,inactive,–,–,inactive,inactive,inactive,inactive,inactive,inactive,–
CCC1(c2ccccc2)CCC(=O)NC1=O (stereo unspecified),inactive,inactive,inactive,–,inactive,inactive,inactive,inactive,inactive,inactive,inactive,inactive,–,inactive,inactive,–,inactive,–,inactive,–
